Data on 1 sequence can be found in publication PMC7862700, “An all-to-all approach to the identification of sequence-specific readers for epigenetic DNA modifications on cytosine”.

Holding throughout (assay): DAPPL (digital affinity profiling via proximity ligation, sequencing); 10 mM Tris-HCl pH 7.5, 50 mM NaCl, 1 mM DTT, 4% glycerol, room temperature, 30 min; GST-TFs on glutathione beads, 16-mer random dsDNA library, 0.1% formaldehyde crosslink after washing; high values mean tight binding
In one assay the target is T1, FLI1 (Homo sapiens, UniProt Q01543 1-452).
T1 sequence: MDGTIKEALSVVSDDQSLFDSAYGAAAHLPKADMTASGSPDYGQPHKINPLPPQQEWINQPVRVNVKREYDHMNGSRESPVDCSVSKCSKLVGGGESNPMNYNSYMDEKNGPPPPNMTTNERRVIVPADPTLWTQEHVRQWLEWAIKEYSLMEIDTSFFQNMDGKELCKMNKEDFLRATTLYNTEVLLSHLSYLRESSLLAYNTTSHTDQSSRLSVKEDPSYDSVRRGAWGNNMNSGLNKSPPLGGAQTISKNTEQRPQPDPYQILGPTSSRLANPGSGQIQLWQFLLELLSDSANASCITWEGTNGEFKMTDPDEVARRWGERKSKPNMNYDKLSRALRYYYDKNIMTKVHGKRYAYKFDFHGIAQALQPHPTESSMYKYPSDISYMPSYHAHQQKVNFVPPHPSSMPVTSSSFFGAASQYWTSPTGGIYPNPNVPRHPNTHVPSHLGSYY
To be noted: protein: recombinant; tags: N-terminal GST; dsDNA, one strand shown. Summed up:
(§1)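 Each value of binding signal is a hexamer's read frequency for a factor divided by the same hexamer's frequency in the tag-only sample. Barcoded, bead-captured GST fusions of human transcription factors made in yeast were pooled with that sample and incubated with 200 nmole of a random double-stranded 16-mer DNA library in Tris/NaCl/DTT/glycerol buffer at room temperature for 30 min. Washing, 0.1% formaldehyde crosslinking, proximity ligation, PCR and Illumina NextSeq500 sequencing followed.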

Another assay addresses T2, ELK1 (Homo sapiens, UniProt P19419 1-428).
T2 sequence: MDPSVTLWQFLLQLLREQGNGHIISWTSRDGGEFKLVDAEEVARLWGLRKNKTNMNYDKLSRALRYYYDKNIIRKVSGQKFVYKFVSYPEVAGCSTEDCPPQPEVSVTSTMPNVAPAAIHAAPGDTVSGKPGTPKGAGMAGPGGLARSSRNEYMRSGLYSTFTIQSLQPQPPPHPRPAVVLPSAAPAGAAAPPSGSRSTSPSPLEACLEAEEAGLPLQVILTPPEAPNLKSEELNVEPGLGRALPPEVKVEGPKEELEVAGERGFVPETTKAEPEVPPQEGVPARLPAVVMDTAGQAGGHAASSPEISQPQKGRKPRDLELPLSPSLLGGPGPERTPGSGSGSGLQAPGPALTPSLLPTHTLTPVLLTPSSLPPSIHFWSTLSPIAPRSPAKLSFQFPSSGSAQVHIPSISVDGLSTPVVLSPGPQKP
To be noted: protein: recombinant; tags: N-terminal GST; dsDNA, one strand shown. In a few lines:
as §1

For a further assay, the target named is T3, GABPA (Homo sapiens, UniProt Q06546 1-454).
T3 sequence: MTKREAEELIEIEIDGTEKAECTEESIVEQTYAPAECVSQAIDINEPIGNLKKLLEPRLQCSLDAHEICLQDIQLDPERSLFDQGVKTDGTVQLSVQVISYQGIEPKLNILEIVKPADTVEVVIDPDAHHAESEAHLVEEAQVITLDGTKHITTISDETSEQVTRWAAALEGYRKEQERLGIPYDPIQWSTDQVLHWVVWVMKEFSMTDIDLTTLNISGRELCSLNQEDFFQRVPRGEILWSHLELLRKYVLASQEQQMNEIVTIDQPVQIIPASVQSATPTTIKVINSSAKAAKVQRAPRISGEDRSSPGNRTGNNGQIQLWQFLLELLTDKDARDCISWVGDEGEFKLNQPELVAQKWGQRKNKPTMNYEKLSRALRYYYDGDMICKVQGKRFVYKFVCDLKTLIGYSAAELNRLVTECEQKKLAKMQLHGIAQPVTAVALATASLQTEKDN
To be noted: protein: recombinant; tags: N-terminal GST; dsDNA, one strand shown. Summed up:
as §1

A further assay addresses T4, ERG (Homo sapiens, UniProt P11308 1-479).
T4 sequence: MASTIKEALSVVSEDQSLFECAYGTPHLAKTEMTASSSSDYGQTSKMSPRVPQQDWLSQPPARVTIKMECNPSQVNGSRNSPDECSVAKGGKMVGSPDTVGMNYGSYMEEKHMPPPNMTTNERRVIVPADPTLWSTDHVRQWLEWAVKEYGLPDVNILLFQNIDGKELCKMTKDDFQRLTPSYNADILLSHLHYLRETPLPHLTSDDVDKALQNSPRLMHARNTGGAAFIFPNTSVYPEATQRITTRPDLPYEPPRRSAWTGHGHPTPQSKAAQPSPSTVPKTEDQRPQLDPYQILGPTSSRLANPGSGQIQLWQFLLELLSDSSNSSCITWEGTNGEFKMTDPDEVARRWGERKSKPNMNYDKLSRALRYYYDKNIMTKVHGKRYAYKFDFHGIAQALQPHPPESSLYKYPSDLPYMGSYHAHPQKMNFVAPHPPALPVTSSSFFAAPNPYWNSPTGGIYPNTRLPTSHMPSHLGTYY
To be noted: protein: recombinant; tags: N-terminal GST; dsDNA, one strand shown. Summed up: as §1

The target of the next assay is ELF1 (Homo sapiens, UniProt P32519 1-619). To be noted: protein: recombinant; tags: N-terminal GST; dsDNA, one strand shown. In a few lines: as §1
A further assay concerns the target T5, EHF (Homo sapiens, UniProt Q9NZC4 1-300).
T5 sequence: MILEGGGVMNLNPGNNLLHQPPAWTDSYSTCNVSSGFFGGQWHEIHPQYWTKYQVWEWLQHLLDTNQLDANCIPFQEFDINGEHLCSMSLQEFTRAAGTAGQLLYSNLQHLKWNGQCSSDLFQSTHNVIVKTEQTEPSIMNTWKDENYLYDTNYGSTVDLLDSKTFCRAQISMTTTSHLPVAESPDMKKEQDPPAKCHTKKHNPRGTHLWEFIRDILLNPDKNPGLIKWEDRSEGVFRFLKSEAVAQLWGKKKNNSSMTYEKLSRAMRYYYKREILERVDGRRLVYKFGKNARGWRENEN
To be noted: protein: recombinant; tags: N-terminal GST; dsDNA, one strand shown. In a few lines: as §1

The target in the next assay is SPI1 (Homo sapiens, UniProt P17947 1-270). To be noted: protein: recombinant; tags: N-terminal GST; dsDNA, one strand shown. Summed up:
as §1

In the next assay the target is SPIB (Homo sapiens, UniProt Q01892 1-262). To be noted: protein: recombinant; tags: N-terminal GST; dsDNA, one strand shown. Summed up: as §1
The next assay concerns the target T6, ELK3 (Homo sapiens, UniProt P41970 1-407).
T6 sequence: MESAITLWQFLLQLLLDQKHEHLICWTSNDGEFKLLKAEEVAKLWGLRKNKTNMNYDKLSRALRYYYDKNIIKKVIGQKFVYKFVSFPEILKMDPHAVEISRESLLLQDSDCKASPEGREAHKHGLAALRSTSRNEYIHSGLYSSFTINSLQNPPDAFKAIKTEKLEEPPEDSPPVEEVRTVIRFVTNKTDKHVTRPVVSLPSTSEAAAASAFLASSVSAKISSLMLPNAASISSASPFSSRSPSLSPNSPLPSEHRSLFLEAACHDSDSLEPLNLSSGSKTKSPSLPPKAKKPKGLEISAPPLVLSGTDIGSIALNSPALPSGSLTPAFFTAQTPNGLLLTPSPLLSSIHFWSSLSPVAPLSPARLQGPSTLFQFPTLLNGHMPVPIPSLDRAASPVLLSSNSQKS
To be noted: protein: recombinant; tags: N-terminal GST; dsDNA, one strand shown. In a few lines: as §1

The target in a further assay is T7, FEV (Homo sapiens, UniProt Q99581 1-238).
T7 sequence: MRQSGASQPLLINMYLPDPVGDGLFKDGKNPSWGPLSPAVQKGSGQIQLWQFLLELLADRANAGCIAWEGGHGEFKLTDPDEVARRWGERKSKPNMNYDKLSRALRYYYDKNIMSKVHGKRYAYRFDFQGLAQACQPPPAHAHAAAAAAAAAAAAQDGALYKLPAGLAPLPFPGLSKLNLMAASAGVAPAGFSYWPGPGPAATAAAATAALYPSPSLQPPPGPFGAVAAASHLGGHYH
To be noted: protein: recombinant; tags: N-terminal GST; dsDNA, one strand shown. Summed up: as §1

The target in another assay is ETV5 (Homo sapiens, UniProt P41161 1-510). To be noted: protein: recombinant; tags: N-terminal GST; dsDNA, one strand shown. Summed up: as §1
Another assay deals with HSF1 (Homo sapiens, UniProt Q00613 1-529). To be noted: protein: recombinant; tags: N-terminal GST; chain copies: 3; dsDNA, one strand shown. In a few lines: as §1
The target in a further assay is ELF4 (Homo sapiens, UniProt Q99607 1-663). To be noted: protein: recombinant; tags: N-terminal GST; dsDNA, one strand shown. In a few lines: as §1
The target in another assay is T8, ELK4 (Homo sapiens, UniProt P28324-2 1-405).
T8 sequence: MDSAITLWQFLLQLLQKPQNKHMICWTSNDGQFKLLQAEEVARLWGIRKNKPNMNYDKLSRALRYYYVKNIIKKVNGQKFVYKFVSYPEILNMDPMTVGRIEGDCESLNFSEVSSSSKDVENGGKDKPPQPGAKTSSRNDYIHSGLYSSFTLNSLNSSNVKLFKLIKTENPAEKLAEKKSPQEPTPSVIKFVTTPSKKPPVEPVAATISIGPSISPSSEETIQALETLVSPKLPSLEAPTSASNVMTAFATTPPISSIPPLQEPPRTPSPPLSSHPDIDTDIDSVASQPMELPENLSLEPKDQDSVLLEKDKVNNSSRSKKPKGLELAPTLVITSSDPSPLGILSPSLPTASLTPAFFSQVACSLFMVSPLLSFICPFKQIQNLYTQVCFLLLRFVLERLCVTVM
To be noted: protein: recombinant; tags: N-terminal GST; dsDNA, one strand shown. In a few lines:
as §1

Another assay addresses T9, ETV2 (Homo sapiens, UniProt O00321 1-342).
T9 sequence: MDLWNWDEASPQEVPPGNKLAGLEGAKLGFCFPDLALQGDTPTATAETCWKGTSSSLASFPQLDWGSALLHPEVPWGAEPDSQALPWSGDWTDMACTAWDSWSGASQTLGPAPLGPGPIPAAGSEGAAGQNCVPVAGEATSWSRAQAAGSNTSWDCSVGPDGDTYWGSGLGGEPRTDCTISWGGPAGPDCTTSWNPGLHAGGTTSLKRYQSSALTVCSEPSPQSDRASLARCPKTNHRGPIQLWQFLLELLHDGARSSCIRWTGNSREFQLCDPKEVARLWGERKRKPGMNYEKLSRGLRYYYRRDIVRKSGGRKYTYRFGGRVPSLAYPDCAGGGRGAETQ
To be noted: protein: recombinant; tags: N-terminal GST; dsDNA, one strand shown. In a few lines:
as §1

Another assay deals with T10, ELF3 (Homo sapiens, UniProt P78545 1-371).
T10 sequence: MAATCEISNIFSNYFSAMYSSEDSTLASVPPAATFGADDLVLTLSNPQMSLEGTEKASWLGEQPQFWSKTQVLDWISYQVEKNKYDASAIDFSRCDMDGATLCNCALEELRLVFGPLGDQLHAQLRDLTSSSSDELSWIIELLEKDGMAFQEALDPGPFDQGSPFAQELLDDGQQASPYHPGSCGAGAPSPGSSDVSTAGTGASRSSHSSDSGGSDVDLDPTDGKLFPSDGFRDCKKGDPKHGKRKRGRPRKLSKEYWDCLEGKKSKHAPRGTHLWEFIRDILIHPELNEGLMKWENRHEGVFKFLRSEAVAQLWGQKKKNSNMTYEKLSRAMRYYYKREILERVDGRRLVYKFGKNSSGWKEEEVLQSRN
To be noted: protein: recombinant; tags: N-terminal GST; dsDNA, one strand shown. In a few lines:
as §1

A further assay has as its target CRX (Homo sapiens, UniProt O43186 1-299). To be noted: protein: recombinant; tags: N-terminal GST; dsDNA, one strand shown. Summed up:
as §1

Another assay deals with ETV1 (Homo sapiens, UniProt P50549 1-477). To be noted: protein: recombinant; tags: N-terminal GST; dsDNA, one strand shown. Summed up: as §1
Chain of ETV1 (P50549 whole entry): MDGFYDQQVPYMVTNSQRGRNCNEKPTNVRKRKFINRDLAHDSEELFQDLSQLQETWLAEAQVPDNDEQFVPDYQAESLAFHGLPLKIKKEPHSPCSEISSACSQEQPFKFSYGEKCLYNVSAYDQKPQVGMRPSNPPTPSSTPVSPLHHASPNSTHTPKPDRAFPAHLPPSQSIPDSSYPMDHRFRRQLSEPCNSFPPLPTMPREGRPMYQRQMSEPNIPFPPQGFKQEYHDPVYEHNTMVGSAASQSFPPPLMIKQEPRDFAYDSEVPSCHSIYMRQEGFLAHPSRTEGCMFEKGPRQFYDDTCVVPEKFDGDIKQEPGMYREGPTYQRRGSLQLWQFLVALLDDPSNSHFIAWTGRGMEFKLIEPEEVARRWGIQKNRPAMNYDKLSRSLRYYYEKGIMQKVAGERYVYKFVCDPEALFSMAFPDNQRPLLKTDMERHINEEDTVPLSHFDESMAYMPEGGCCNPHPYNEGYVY

Chain of SPIB (Q01892 whole entry): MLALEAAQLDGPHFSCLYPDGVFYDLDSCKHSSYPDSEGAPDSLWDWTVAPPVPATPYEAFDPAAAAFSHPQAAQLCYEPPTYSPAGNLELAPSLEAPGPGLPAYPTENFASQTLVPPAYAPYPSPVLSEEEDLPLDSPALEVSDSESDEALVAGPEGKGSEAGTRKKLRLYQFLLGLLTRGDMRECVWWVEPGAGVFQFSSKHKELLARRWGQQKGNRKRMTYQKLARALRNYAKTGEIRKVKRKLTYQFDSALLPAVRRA
Chain of HSF1 (Q00613 whole entry): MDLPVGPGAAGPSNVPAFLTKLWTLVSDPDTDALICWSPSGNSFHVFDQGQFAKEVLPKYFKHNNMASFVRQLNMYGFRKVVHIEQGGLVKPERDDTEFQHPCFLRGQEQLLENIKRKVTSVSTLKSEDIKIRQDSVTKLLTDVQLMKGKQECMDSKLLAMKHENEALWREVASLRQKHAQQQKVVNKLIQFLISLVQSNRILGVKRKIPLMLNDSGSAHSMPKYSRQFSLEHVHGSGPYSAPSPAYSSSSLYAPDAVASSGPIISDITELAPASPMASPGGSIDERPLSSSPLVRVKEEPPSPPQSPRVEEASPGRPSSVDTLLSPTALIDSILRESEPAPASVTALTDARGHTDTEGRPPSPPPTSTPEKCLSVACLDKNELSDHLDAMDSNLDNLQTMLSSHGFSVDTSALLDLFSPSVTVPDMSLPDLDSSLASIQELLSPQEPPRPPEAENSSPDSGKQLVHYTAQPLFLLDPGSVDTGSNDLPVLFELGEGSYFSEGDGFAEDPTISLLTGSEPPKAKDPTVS
Chain of ELF1 (P32519 whole entry): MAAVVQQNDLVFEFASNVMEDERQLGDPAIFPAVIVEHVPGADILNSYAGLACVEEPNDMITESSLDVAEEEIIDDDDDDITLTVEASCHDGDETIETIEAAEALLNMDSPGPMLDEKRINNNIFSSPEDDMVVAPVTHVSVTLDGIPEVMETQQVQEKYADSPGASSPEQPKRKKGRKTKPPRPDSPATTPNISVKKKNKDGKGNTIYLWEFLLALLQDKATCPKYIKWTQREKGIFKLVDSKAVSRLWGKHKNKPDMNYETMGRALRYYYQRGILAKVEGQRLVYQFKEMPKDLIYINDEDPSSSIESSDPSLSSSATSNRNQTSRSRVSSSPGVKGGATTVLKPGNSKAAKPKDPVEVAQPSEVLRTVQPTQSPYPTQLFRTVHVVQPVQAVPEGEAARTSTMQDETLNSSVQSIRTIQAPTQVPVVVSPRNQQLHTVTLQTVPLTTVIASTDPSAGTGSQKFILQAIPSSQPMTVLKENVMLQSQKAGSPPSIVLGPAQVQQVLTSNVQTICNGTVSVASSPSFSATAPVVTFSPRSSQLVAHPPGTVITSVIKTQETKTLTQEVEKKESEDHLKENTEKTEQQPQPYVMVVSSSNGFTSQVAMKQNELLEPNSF
Chain of ETV5 (P41161 whole entry): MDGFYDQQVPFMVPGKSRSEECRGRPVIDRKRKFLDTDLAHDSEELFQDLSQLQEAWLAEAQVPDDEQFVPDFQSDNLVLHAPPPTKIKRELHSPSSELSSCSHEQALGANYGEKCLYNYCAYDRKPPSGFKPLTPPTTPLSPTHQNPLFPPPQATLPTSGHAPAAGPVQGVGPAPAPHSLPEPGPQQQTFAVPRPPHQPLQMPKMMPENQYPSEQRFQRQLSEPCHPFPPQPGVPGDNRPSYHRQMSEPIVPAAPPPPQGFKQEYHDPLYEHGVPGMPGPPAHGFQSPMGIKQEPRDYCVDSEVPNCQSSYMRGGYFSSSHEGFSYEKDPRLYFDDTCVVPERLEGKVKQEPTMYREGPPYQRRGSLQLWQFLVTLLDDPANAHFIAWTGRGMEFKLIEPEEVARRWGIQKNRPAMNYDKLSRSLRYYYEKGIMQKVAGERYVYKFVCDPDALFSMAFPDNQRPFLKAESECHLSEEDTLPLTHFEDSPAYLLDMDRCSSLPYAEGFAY
Chain of ELF4 (Q99607 whole entry): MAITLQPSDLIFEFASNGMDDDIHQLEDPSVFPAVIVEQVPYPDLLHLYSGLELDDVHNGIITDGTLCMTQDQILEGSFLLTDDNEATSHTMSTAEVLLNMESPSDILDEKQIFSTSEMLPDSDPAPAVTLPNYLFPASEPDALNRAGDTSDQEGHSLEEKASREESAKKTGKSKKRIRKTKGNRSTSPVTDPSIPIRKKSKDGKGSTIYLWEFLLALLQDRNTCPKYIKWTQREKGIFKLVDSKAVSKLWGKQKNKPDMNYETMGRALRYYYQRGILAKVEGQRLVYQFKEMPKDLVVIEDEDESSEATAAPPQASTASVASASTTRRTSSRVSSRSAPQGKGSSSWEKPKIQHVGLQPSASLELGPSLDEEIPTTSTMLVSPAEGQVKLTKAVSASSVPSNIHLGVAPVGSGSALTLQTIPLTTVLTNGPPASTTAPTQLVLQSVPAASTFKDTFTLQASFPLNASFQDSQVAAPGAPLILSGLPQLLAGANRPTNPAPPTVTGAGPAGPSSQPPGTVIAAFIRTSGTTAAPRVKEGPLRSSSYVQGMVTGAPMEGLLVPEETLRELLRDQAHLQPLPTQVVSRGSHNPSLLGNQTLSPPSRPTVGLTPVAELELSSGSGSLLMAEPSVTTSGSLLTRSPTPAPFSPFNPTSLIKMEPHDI
Chain of CRX (O43186 whole entry): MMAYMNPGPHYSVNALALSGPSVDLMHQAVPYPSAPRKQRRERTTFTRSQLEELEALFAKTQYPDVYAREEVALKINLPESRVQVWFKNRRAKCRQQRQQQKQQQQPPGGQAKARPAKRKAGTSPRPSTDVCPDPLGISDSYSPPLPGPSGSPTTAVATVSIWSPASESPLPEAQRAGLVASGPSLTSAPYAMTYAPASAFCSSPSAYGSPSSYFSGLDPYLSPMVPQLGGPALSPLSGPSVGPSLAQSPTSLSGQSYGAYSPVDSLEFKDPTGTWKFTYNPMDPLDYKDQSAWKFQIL

For the sequence CCATTG, the binding signal with FLI1 is 1.33 fold enrichment (6-mer frequency, TF over GST control); in the assay with ELK1 it was 1.16 fold enrichment (6-mer frequency, TF over GST control); with GABPA, 1.32 fold enrichment (6-mer frequency, TF over GST control); with ERG, 1.19 fold enrichment (6-mer frequency, TF over GST control); in the assay with ELF1 it was 1.15 fold enrichment (6-mer frequency, TF over GST control); with EHF, 1.19 fold enrichment (6-mer frequency, TF over GST control). The binding signal in the assay with SPI1 was 1.25 fold enrichment (6-mer frequency, TF over GST control); with SPIB it was 1.05 fold enrichment (6-mer frequency, TF over GST control); with ELK3, 1.16 fold enrichment (6-mer frequency, TF over GST control); in the assay with FEV it was 1.15 fold enrichment (6-mer frequency, TF over GST control); with ETV5, 1.16 fold enrichment (6-mer frequency, TF over GST control); in the assay with HSF1, 1.07 fold enrichment (6-mer frequency, TF over GST control). The binding signal with ELF4 was 1.17 fold enrichment (6-mer frequency, TF over GST control); with ELK4, 1.11 fold enrichment (6-mer frequency, TF over GST control); in the assay with ETV2, 1.26 fold enrichment (6-mer frequency, TF over GST control); in the assay with ELF3, 1.07 fold enrichment (6-mer frequency, TF over GST control); with CRX, 1.02 fold enrichment (6-mer frequency, TF over GST control); in the assay with ETV1, 1.05 fold enrichment (6-mer frequency, TF over GST control).
